# Screens: PubChem, several laboratories
# SENP6 block – SENP6 protease inhibitors, primary screen, biochemical, luminescence, uHTS; inhibition, % at 10 µM; AID 2599, 2010; Recombinant SENP6 catalytic domain, aminoluciferin luminescence; 330,000 compounds, 1.8% hits; Sentrin-specific protease 6 (Homo sapiens), Q9GZR1;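 active = inhibition above about 50% at the single tested dose, limit read from the data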;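 note: plate controls were DMSO wells with enzyme for no effect and DMSO wells lacking enzyme for full effect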
# EBI2 antag – EBI2 receptor antagonists, beta-arrestin recruitment, primary screen, cell-based, luminescence, 7a,25-OHC stimulation, uHTS; AID 651636, 2012; G-protein coupled receptor 183 (Homo sapiens), P32249; 360,000 compounds, 0.81% hits; inhibition, % at 5 µM; 7a,25-OHC stimulated; in the data active = inhibition above about 38%;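 note: enzyme fragment complementation signal reports receptor beta-arrestin coupling in cells; 0% = agonist plus DMSO wells and 100% = wells without agonist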
# SENP7 inh – SENP7 protease inhibitors, primary screen, biochemical, luminescence, uHTS; inhibition, % at 5 µM; 330,000 compounds, 1.5% hits; AID 434973, 2010; recombinant SENP7, Z-RLRGG-aminoluciferin luminescence, 40 min; Sentrin-specific protease 7 (Homo sapiens), Q9BQF6;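 active = inhibition above about 50% at the single test dose, limit read from the data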;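 note: plate controls were DMSO with enzyme for no effect and no enzyme buffer wells for full effect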
# SENP8 block-1 – human SENP8 protease inhibitors, primary screen, biochemical, fluorescence, Nedd8 protein substrate, uHTS | 360,000 compounds, 0.64% hits | recombinant SENP8 | Sentrin-specific protease 8 (Homo sapiens), Q96LD8 | inhibition, % at 20 µM; in the data active = inhibition mostly above about 40%, no sharp cut-off; inactive = mostly below about 27%
# AHR act – AHR activators, primary screen, cell-based, luminescence, luciferase reporter, human; Aryl hydrocarbon receptor (Homo sapiens), P35869; AHR-responsive luciferase reporter cells; activation, % at 5 µM; 320,000 compounds, 2.5% hits; AID 2796, 2010; in the data active = activation above about 47%;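 note: 0% = vehicle wells and 100% = reference agonist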
# Target sequence (P35869 whole entry, looked up): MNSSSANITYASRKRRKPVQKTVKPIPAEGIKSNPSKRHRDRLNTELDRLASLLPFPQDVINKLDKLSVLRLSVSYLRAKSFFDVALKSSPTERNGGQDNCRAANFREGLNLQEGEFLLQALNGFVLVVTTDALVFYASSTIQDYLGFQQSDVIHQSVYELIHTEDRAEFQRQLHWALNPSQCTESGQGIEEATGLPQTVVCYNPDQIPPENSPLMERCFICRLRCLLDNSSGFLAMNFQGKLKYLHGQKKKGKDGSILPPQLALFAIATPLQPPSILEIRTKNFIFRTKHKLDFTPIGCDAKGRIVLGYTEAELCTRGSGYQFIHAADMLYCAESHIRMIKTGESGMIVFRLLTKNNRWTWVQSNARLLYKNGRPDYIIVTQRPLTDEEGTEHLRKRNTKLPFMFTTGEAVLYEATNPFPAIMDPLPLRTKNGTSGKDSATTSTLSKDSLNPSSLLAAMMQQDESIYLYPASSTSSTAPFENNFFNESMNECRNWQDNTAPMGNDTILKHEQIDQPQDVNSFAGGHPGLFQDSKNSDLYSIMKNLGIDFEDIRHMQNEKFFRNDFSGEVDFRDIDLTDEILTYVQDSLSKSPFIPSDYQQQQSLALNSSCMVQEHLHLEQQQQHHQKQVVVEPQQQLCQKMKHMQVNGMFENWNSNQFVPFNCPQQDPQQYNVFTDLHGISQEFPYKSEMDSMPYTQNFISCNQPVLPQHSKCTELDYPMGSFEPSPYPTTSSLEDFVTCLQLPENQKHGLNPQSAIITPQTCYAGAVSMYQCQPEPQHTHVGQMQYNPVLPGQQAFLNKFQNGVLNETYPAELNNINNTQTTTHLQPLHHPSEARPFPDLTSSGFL
# SENP8 block-2 – SENP8 protease inhibitors, primary screen, biochemical, luminescence; Sentrin-specific protease 8 (Homo sapiens), Q96LD8; purified SENP8, Z-RLRGG-aminoluciferin cleavage; inhibition, % at 10 µM; 330,000 compounds, 1.2% hits; in the data active = inhibition above about 50%
# An asterisk follows results filed as active; i = inactive; . = no result given. Sampled rows, rich in hits. Any-hit rate of the full collection: about 5%.
SMILES,SENP6 block,EBI2 antag,SENP7 inh,SENP8 block-1,AHR act,SENP8 block-2
CSc1nc2ncc3c(n2n1)CC1c2ccccc2CCN1C3=O (stereo unspecified),-16,-10,-9,-278,5,-10
CCCCNc1c(-c2ccc(SC(C)CC)cc2)nc2ccc(Cl)cn12 (stereo unspecified),.,12,.,-422,.,.
Cc1ccc(NCC(=O)N/N=C/c2ccncc2)cc1,3,6,-1,6,64*,-5
CC(=NNc1nc2ccccc2s1)c1ccncn1,.,55*,.,0,.,.
O=C(O)c1nn(CCSc2ccccc2F)c(=O)c2ccccc12,-5,7,2,17,-1,-8
COc1cccc(C(=O)NCc2ccc3c(c2)OCO3)c1OC,5,-1,-4,19,.,0
O=C(c1ccccc1)n1ccc(-c2cnc(-c3ccccc3)s2)n1,57*,7,90*,i,-2,67*
O=C(N/N=C/c1cc([N+](=O)[O-])ccc1O)C1CCCCC1,-10,76*,5,17,2,1
COCCn1c(SCC(=O)N(C)c2c(N)n(Cc3ccccc3)c(=O)[nH]c2=O)nnc1-c1cccc(C)c1,-21,9,-2,0,4,-1
O=C1CCN(CCCN2CCC(=O)NC2=S)C(=S)N1,.,-8,.,19,.,.
Cc1cc(OCC(=O)Nc2cccnc2)c2c(C)c(C)c(=O)oc2c1,9,0,-3,-187,78*,-3
Cc1cccn2c(=O)c(C=NCc3ccco3)c(Nc3ccc(SC(F)F)cc3)nc12,-4,11,11,6,49*,1
CCCCNC(=O)C1c2ccccc2OCC(=O)N1Cc1cccnc1 (stereo unspecified),.,6,.,3,.,.
COc1ccccc1NC(=O)c1sc(Cl)nc1C,17,-1,-4,9,70*,-3
O=C(c1ccccc1-c1nc(-c2ccc(Cl)cc2)no1)N1CCCC1,-11,6,-17,12,53*,-2
CC(=O)NC(c1ccc(C)cc1)c1cc(Cl)c2cccnc2c1O (stereo unspecified),-2,11,-4,16,.,-5
Cc1nc2ccc(F)cc2cc1C(=O)Nc1cccc(Cl)c1C,-11,-5,-3,7,107*,-9
Cc1cc(C(=O)N/N=C/c2ccc(-c3cccc(Cl)c3)o2)n[nH]1,-14,3,-9,-358,5,-2
O=C(NNC(=O)c1ccccc1O)c1cc2ccccc2o1,6,-9,-11,-21,68*,-14
Cn1c(SCc2nc3ccccc3c(=O)[nH]2)nc2ccccc21,7,8,11,-67,61*,-6
O=C(COc1cc(Cl)c(Cl)cc1Cl)Nc1cccc(O)c1,48,-6,63*,22,0,21
COc1ccc(-c2csc(Nc3ncccc3C)n2)cc1OC,49,22,14,-38,-7,14
O=C1C=C(Nc2cccc3cccnc23)c2ccccc2C1=O,33,8,9,43*,36,10
Cc1cccnc1NC(=O)Nc1ccc(Cl)cc1,-9,8,6,10,74*,-14
O=C(/C=C/[C@H]1O[C@@H](n2ccc(=O)[nH]c2=O)[C@H](O)[C@@H]1O)N1CCN(CCc2ccccc2)CC1,.,-2,.,20,.,.
SMILES,SENP6 block,EBI2 antag,SENP7 inh,SENP8 block-1,AHR act,SENP8 block-2
CCCc1ccc(S(=O)(=O)N2CCN(C(C)C(=O)NCc3ccccc3)CC2)cc1 (stereo unspecified),-5,5,-8,13,.,8
Cc1nnc(N/N=C\c2ccc(-c3ccccc3[N+](=O)[O-])o2)n1N,.,5,.,12,61*,.
c1ccc(-c2cc(-c3nnco3)c3ccccc3n2)nc1,5,-3,1,-13,62*,-11
Cc1cc(C)c2[nH]c(=O)c(CN(CC3CCCO3)C(=S)Nc3ccccc3)cc2c1 (stereo unspecified),-2,-12,-7,-36,9,-9
O=C(CSc1ccc(-c2ccccn2)nn1)c1ccc([N+](=O)[O-])cc1,-8,-4,4,23,2,2
C=CC(=O)N1C/C(=C/c2ccc(Cl)cc2)C(=O)/C(=C\c2ccc(Cl)cc2)C1,.,75*,.,-8,.,.
CC(=O)n1nc(-c2ccccc2)cc1-c1ccccc1,22,-7,-2,15,58*,16
CN(CC(=O)Nc1ccc(Cl)c(C(F)(F)F)c1)C(=O)c1cc(=O)c2ccccc2o1,-13,2,-11,7,1,-12
CCc1ccc(N2CC(C(=O)N3CCN(c4ccc([N+](=O)[O-])cc4)CC3)CC2=O)cc1 (stereo unspecified),.,-1,.,24,.,.
Cc1cc(C)n2ncc(C(=O)Nc3ccc4c(c3)OCO4)c2n1,-4,5,-7,16,73*,-11
Cc1cc(C(=O)N/N=C/c2cc(Cl)cc([N+](=O)[O-])c2O)c2ccccc2n1,-19,54*,-5,40,3,-8
CC(C)OC(=O)c1sc2nc(-c3ccccc3)ccc2c1N,-10,48*,-5,-296,-9,17
Cc1cc2nn(-c3ccccc3)nc2cc1NC(=O)c1cccs1,14,10,7,-60,68*,-16
COc1cc([N+](=O)[O-])cc(/C=N/NC(=O)c2cccnc2)c1O,50,0,23,37,7,16
Cc1nnc(NC(=O)c2sc3ccccc3c2Cl)s1,47,5,1,-41,48*,1
COc1ccccc1N1CCN(CC(=O)Nc2ccccc2C(=O)NCCc2ccccc2)CC1,-19,3,-8,-10,63*,-4
O=C(Nc1ccc2c(c1)OCO2)c1ccc[n+]([O-])c1,-10,0,-2,15,48*,-7
Cc1ccc(NC(=O)c2cncc(Br)c2)cc1S(=O)(=O)N(C)C,6,-6,-2,12,67*,-1
COc1ccc(N2CCN(C(=O)c3ccc(C)c(Cl)c3)CC2)cc1,9,17,0,40*,-2,5
Oc1c(Cl)cc(Cl)cc1/C=N/Nc1ncc(Br)cn1,-3,76*,-4,-18,12,-4
Cc1cccc(C(=O)N/C(=C\c2ccc(C)o2)C(=O)O)c1,-21,-5,0,13,7,-2
CCc1ccc(NC(=O)CSc2nnnn2-c2cccnc2)cc1,-9,8,-7,7,63*,-9
FC(F)(F)c1cc(-c2cccs2)nc(-n2cc(Br)cn2)n1,-9,-1,0,-322,50*,-1
O=[N+]([O-])c1ccc2nc(-c3ccccc3[N+](=O)[O-])[nH]c2c1,7,-1,-1,30,20,2
CCN(CC)CCCN(Cc1cc2cc3c(cc2[nH]c1=O)OCO3)C(=S)Nc1ccccc1,2,-2,5,-368,49*,0
